Source: PubChem (several laboratories)
PKA-R1A activ: activates the PKA-R1A holoenzyme complex; AID 504707; 340,000 tested, 0.083% active; activation, % at 11.4 µM; P00514+P68181; PKA-R1A dissociation, Cy5-IP20 fluorescence polarization; scaled: DMSO 0%, 113 µM cGMP 100%;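 active = percent activation above the mean of all tested compounds plus 3 SD, cut at about 19% in these data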;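 note: higher means more PKAc released from R1A so a rise in polarization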
PKA-R2B act: activates the human PKA-R2B holoenzyme complex; activation, % at 11.4 µM; PKA-R2B holoenzyme dissociation, Cy5-IP20 fluorescence polarization; R2B truncated from residue 108, S112A mutant; 0% DMSO only, 100% 113 µM cGMP; AID 504700; 340,000 tested, 0.079% active; P22694+P31323;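 active = activation above a cutoff set at the mean over all compounds plus 3 SD, cut at about 18% in these data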;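 note: higher means more holoenzyme dissociation and a rise in polarization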
SUMO Mot1 rescue: inhibitors of SUMOylation pathway: yeast Mot1-301 growth rescue. S. cerevisiae Mot1-301 growth rescue, ATP luminescence, 38.5C; percent above DMSO median, 100 means doubled. growth rescue, % at 18.8 µM. 320,000 tested, 1% active;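 active = every valid replicate shows activation above 250% relative to neutral control wells; inactive = the rest, any valid replicate at or below 250%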;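 note: OY570 slx delta 5 strain wells were the positive control but not used for scaling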
MsrA inh: bovine MsrA inhibition | purified bovine MsrA, absorbance read-out | inhibition, % at 15.5 µM | 360,000 tested, 0.75% active | AID 651718; in the data active = inhibition above about 4.5%;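 note: 0% = vehicle wells with enzyme and 100% = reference inhibitor wells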
bovine MsrA act: activates bovine MsrA enzyme. purified bovine MsrA, absorbance read-out. activation, % at 10.6 µM. 360,000 tested, 0.3% active; in the data active = activation above about 7.5%;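 note: 0% = vehicle and 100% = reference activator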
R1A FP artifact: fluorescence polarization artifact in PKA-R1A activator counter-screen; shares compounds with PKA-R1A activ; Cy5-IP20 peptide alone, fluorescence polarization artifact counterscreen; activation, % at 11.4 µM; 280 tested, 7% active; AID 504799;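 active = mean activation over triplicate runs exceeds the adjusted cutoff derived for the parent primary screen, cut at about 19% in these data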;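 note: no PKA protein present so any polarization rise reflects compound interference; 0% = tracer peptide mix alone and 100% = mix with added PKA catalytic subunit; higher means stronger polarization artifact and likely false positive in parent screen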
PKA-R1A act conf: confirmation of PKA-R1A complex activators; shares compounds with PKA-R1A activ; Cy5-IP20 fluorescence polarization, PKA-R1A holoenzyme dissociation; activation, % at 11.4 µM; 280 tested, 9% active; AID 504800;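 active = mean activation over replicate wells exceeds the adjusted hit threshold taken from the earlier primary screen, cut at about 20% in these data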;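 note: 0% = holoenzyme mix with DMSO only and 100% = cGMP-activated control wells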
Target sequence (P00514 whole entry, looked up): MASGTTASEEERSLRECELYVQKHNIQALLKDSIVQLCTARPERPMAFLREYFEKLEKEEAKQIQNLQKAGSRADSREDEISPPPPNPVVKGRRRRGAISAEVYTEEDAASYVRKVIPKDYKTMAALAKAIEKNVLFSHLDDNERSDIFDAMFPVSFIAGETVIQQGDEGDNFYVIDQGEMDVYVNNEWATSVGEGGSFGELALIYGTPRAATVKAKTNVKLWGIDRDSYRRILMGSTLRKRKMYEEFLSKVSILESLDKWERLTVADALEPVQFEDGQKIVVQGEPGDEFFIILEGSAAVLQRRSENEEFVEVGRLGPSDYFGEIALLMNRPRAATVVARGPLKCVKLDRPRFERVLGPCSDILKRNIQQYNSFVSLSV
* hit, by the source's call; . = not tested or not shown. Sampled rows, rich in hits. Any-hit rate of the full collection: about 2%.

SMILES	PKA-R1A activ	PKA-R2B act	SUMO Mot1 rescue	MsrA inh	bovine MsrA act	R1A FP artifact	PKA-R1A act conf
Cc1ccnc(SCc2cc(=O)c(OC(=O)c3cc([N+](=O)[O-])ccc3Cl)co2)n1	19.1*	1.7	-0.5	-0.6	-0.4	2.5	2.6
CC(C)Oc1cccc(C(=O)NC(=S)Nc2ccccc2N2CCOCC2)c1	19.1*	-3.0	20.3	-0.4	-4.2	-3.9	-3.4
COC(=O)C1=CN(c2cccc(Cl)c2)C=C(C(=O)OC)C1c1cccc(OC)c1	18.6*	0.4	0.8	1.1	-4.4	-1.3	-6.7
CCCCS(=O)(=O)N1CCCC(C(=O)Nc2ccc3c(c2)CCC3)C1 (stereo not given)	18.8*	0.9	23.6	2.1	-2.7	0.2	0.6
COc1cc(OC)cc(-c2nc(-c3ccccc3OC)no2)c1	19.1*	11.7	5.6	1.0	-4.8	3.2	5.2
CCOc1ccc(NC(=O)CN(C)C(=O)CCNC(=O)c2ccc(Br)cc2)cc1OCC	-5.2	-4.5	-11.3	0.8	-4.5	.	.
COc1ccc(Nc2cc(C)nc3ncnn23)cc1Cl	22.3*	0.4	-3.4	1.8	-13.2	2.4	-3.5
Cc1ccc(S(=O)(=O)NN=Cc2ccco2)cc1	21.9*	0.8	.	-0.8	-0.4	2.5	1.6
C=CCCC1CN(Cc2ccc(OC)cc2)S(=O)(=O)c2c(cccc2N(C)S(=O)(=O)c2ccc(C)cc2)O1 (stereo not given)	.	.	.	0.1	.	.	.
COc1ccc2c(c1OC)C(=O)OC2Nc1ncccc1C (stereo not given)	18.9*	8.0	103.2	-0.5	-6.5	5.2	1.0
O=C(OCc1ccccc1)N1CCC2CC1c1ccc(/C=C/CCCCl)cc12 (stereo not given)	.	.	.	0.1	-7.0	.	.
Clc1ccc(CN2CCN(c3ncc(Cc4ccccc4)cn3)CC2)c(Cl)c1	.	.	.	1.5	.	.	.
CCC(=O)Nc1ccc(C(=O)NNC(=O)COc2cccc(C)c2)cc1	20.5*	3.9	-3.9	-1.9	-1.3	1.9	-2.5
O=C(Nc1cccc(NC(=O)C2CCCO2)c1)C1CCCO1 (stereo not given)	2.6	0.8	18.2	-0.6	-6.2	.	.
COC(=O)[C@]12CCCCC=C1N(Cc1ccco1)C(=O)[C@H](CC(=O)NCCC(C)C)C2	.	.	.	0.1	-11.1	.	.
Cc1ccc(C(C(=O)NC2CCCC2)N(C(=O)c2csnn2)c2ccccc2)o1 (stereo not given)	19.8*	-7.3	11.8	-0.3	-2.4	4.5	4.7
Cc1cccc(C)c1OCc1nnc(SCC(=O)O)n1-c1c(C)cccc1C	.	.	.	-0.7	.	.	.
COc1ccc(-c2cc3ccc(O)cc3oc2=O)cc1OC	5.7	-3.2	-4.8	2.7	-4.1	.	.
O=C(NCc1ccccc1)[C@H]1CCCN1C(=O)[C@H]1CCCN1C(=O)c1cccs1	.	.	.	0.6	.	.	.
O=S1(=O)c2cc(Cl)ccc2N2CC[C@H](C2)N1Cc1ccc(Cl)c(Cl)c1	.	.	.	0.2	.	.	.
C[C@H](O)[C@@H]1C(=O)N2CCc3c([nH]c4ccccc34)[C@@H]2C[C@@H]1N(C)C(=O)OCc1ccccc1	.	.	.	0.7	.	.	.
CCc1cc(Cn2nc(-c3ccccc3C)cc2C(=O)O)on1	19.0*	-3.4	-5.4	-0.9	-0.4	-0.5	-2.3
CC1CC(N(C(=O)c2ccco2)c2ccccc2)c2ccccc2N1C(=O)c1ccco1 (stereo not given)	18.6*	-0.1	-15.5	-0.2	4.1	0.1	2.4
CC(=O)c1ccc(NC(=O)CSc2nc3nc(C)cc(C)n3n2)cc1	18.6*	1.5	-6.0	-0.1	0.0	0.1	0.9
CCOC(=O)N1CCc2c(sc3ncn(C)c(=O)c23)C1	19.1*	-0.2	-1.0	-0.5	0.1	-3.9	0.1
SMILES	PKA-R1A activ	PKA-R2B act	SUMO Mot1 rescue	MsrA inh	bovine MsrA act	R1A FP artifact	PKA-R1A act conf
Cc1cccn2c(CN[C@@H]3CCCC[C@H]3c3ccccc3)c(C(=O)N3CCOCC3)nc12	19.0*	3.9	-10.3	-0.4	-4.6	7.3	4.3
CCSc1nc2c(c(=O)[nH]1)C(c1cccnc1)C(C(=O)OC)=C(C)N2 (stereo not given)	20.2*	3.2	-4.1	-0.5	-2.5	1.8	-1.7
CCOc1ccc(NC(=O)c2ccc(NC(=O)c3cn4c5c(c(N6CCN(C)CC6)c(F)cc5c3=O)OCC4C)cc2)cc1 (stereo not given)	-3.4	4.2	8.2	-1.0	-0.8	.	.
CN(C)c1ccc(C(=O)NCCCSc2ccccc2)cc1	19.8*	6.7	62.5	0.7	-2.9	-4.0	1.3
COc1ccc(/C=C(\C#N)C(=O)OCCNC(=O)c2ccncc2)cc1	19.6*	9.6	3.7	2.2	-2.9	-1.4	-1.8
CSCC[C@H](NC(=O)c1nn(C)c(=O)c2ccccc12)c1nc2ccccc2[nH]1	19.5*	-4.9	-16.7	-1.9	-1.4	-0.9	-0.1
COC(=O)C1=C(C)N(Cc2ccccc2C(F)(F)F)C(=NCc2ccccc2C(F)(F)F)NC1c1ccc(F)cc1 (stereo not given)	.	.	.	-0.2	.	.	.
Cc1cccc(C)c1NC(=O)C1(C)CN(S(C)(=O)=O)CC(=O)N1CC(F)(F)F (stereo not given)	.	.	.	-0.8	.	.	.
COc1ccccc1CN1Cc2ccccc2Oc2ccccc2S1(=O)=O	.	.	.	-0.1	.	.	.
O=C1/C(=C/c2cccnc2)SC(=S)N1CC1CCCO1 (stereo not given)	24.8*	-5.4	-1.7	1.1	-5.6	0.1	0.3
CCOC(=O)C1=CCN(S(=O)(=O)c2ccc(C)cc2)C1c1ccc(CC)cc1 (stereo not given)	.	.	.	0.5	-7.1	.	.
O=[N+]([O-])c1ccc(Sc2ccccn2)nc1	-2.3	2.3	38.7	3.7	-3.7	.	.
Cc1[nH]c(=O)[nH]c(=O)c1S(=O)(=O)Nc1ccc(S(N)(=O)=O)cc1	19.8*	4.1	270.2	0.9	-4.0	0.2	4.8
COc1cccc(NC(=O)CN(C)C(=O)CCNS(=O)(=O)c2ccc(C)cc2)c1	19.3*	10.8	0.0	0.3	-2.9	2.9	1.8
Cc1cccc(N=C2NC(=O)/C(=C/c3cccn3C)S2)c1	-2.0	3.1	-24.3	-0.6	-1.7	.	.
Cc1c(Br)cc(C(=O)NC2CCCCC2)c(C)c1C	23.0*	7.3	196.7	-0.2	-5.8	6.9	3.1
c1coc(-c2cc3nc(NC4CCCCC4)ccn3n2)c1	.	.	.	0.1	-1.1	.	.
COC(=O)C1(C)Nc2ccccc2C(=O)N1c1ccccc1OC (stereo not given)	22.9*	11.7	-4.2	0.8	-2.8	1.6	1.4
COCC#Cc1ccc2c(c1)O[C@H](CN(C)C(=O)c1ccccc1)[C@@H](C)CN([C@H](C)CO)S2(=O)=O	.	.	.	0.8	.	.	.
COc1ccccc1CCNC(=O)C(=O)c1cn(CC(=O)N2CCOCC2)c2ccccc12	18.8*	1.8	4.6	2.7	-2.0	-2.1	-0.6
C=CC[C@]12C[C@@]3(O[C@H](C4CCCCC4)N=C3C[C@H](c3ccc(OC)cc3)[C@H]1C)N(Cc1ccncc1)C2=O	.	.	.	-0.9	.	.	.
Cc1cc(=O)oc2c(O)c(O)ccc12	-2.9	7.5	.	1.0	-2.5	.	.
